For nine molecules, z-score and composite z-score results are on record in PubChem BioAssay.

Assay [1] is described as follows: compound effects on lung adenocarcinoma cell viability – A549, calcein-AM fluorescence, 48 h, basal, profiling panel (AID 1162). Note: test concentration not given here. Conditions: higher = more signal.
The nature of assay [2]: compound effects on differentiated 3T3-L1 adipocyte viability – cell-based, 3T3-L1 adipocytes, calcein-AM fluorescence, 48 h, basal, profiling panel (AID 1163). Note: test concentration not given here. As to conditions: 3T3-L1 adipocytes viability, higher = more signal.
A short description of assay [3]: compound effects on hepatocellular carcinoma cell viability – HepG2, calcein-AM fluorescence, 48 h, basal, profiling panel (AID 1164). Note: test concentration not given here. As to conditions: higher = more signal.
Assay [4] in a line: compound effects on multiple myeloma cell viability – MM1S, calcein-AM fluorescence, 48 h, basal, profiling panel (AID 1165). Note: test concentration not given here. Conditions: higher = more signal.
Assay [5] can be described thus: calcein-AM signal in unstimulated myeloma cells – cell-based, calcein-AM fluorescence, 48 h, PK04 Diversity Set, profiling panel (AID 1166).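 Note: cells grown under basal conditions without added stimulus; test concentration not given here.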 As to conditions: RPMI8226 myeloma viability, higher = more signal.
Assay [6] can be described thus: JC-1 mitochondrial signal, unstimulated HepG2 cells – cell-based, JC-1 fluorescence, 24 h, 100 nL compound, profiling panel (AID 1167). Note: test concentration not given here. Conditions: HepG2 mitochondrial potential, higher = more signal.
Assay [7] in a line: JC-1 mitochondrial signal, unstimulated adipocytes – cell-based, JC-1 fluorescence, 3T3-L1 adipocytes, 24 h, 100 nL compound, profiling panel (AID 1168). Note: test concentration not given here. Conditions: JC-1 mitochondrial fluorescence, higher = more signal, called active from +8 up or from −8 down.
Assay [8] in a line: JC-1 mitochondrial signal, unstimulated myeloma cells – cell-based, JC-1 fluorescence, RPMI8226, 24 h, 100 nL compound, profiling panel (AID 1169). Note: test concentration not given here. As to conditions: JC-1 mitochondrial potential fluorescence, higher = more signal.
Assay [9] in a line: JC-1 mitochondrial signal, unstimulated MM1S myeloma – cell-based, JC-1 fluorescence, 24 h, 100 nL compound, profiling panel (AID 1170). Note: test concentration not given here. Conditions: MM1S mitochondrial potential, higher = more signal.
Assay [10] in a line: resazurin metabolic signal in A549 cells – cell-based, resazurin fluorescence, 24 h, PK04 Diversity Set, profiling panel (AID 1171). Note: test concentration not given here. As to conditions: A549 viability, higher = more signal, called active from +8 up or from −8 down. For orientation: The colour change of resazurin is a common sign of viable cells or microbes.
Assay [11] in a line: resazurin metabolic signal in HepG2 cells – cell-based, resazurin fluorescence, 24 h, PK04 Diversity Set, profiling panel (AID 1172). Note: test concentration not given here. Conditions: HepG2 viability, higher = more signal.
Assay [12] is described as follows: budding yeast growth changes without added modifier – OD600, strain BY4716, 24 h, basal condition, primary screen (AID 1173). Conditions: S. cerevisiae BY4716 growth, OD600, 24 h; higher = more signal, called active from +8 up or from −8 down.
The nature of assay [13]: viability profiling in MM1S myeloma cells – cell-based, resazurin fluorescence, basal, 24 h, PK04 Diversity Set, profiling panel (AID 1174). Note: test concentration not given here. As to conditions: higher = more signal, called active from +8 up or from −8 down.
In assay [14] the target is Dihydroorotate dehydrogenase (quinone), mitochondrial (Plasmodium falciparum (isolate 3D7)) (UniProt Q08210). The assay can be described thus: inhibition of P. falciparum DHODH – biochemical, C-terminal His tag, absorbance 600 nm, primary screen (AID 1175).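 Note: recombinant parasite enzyme with a five histidine tag at its C terminus; test concentration not given here.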 As to conditions: PfDHODH enzyme, DCIP absorbance 600 nm; higher = more signal, called active from +8 up or from −8 down.

Assay [15] in a line: inhibition of PAO1 biofilm formation – strain PAO1, LB-PBS medium, absorbance 600 nm, primary screen (AID 1176). Note: test concentration not given here. Conditions: P. aeruginosa PAO1 growth/biofilm, A600, 12 h; higher = more signal.
Assay [16] can be described thus: growth modulation of vineyard yeast isolate – strain RM11-1a, OD600, basal, 24 h, primary screen (AID 1177).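 Note: cultures grown under basal conditions with no added stressor; test concentration not given here.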 Conditions: S. cerevisiae RM11-1a growth, OD600, 24 h; higher = more signal, called active from +8 up or from −8 down.
The nature of assay [17]: growth of efflux-deficient E. coli DRC39 – strain DRC39, OD650, 24 h, E. coli filamentation inducers, primary screen (AID 1178).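 Note: growth measured as culture turbidity by optical density at 650 nm; test concentration not given here.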 Conditions: E. coli DRC39 acrAB, higher = more signal, called active from +8 up or from −8 down.
Assay [18] is described as follows: growth of efflux-deficient E. coli DRC39 – strain DRC39, OD650, 48 h, E. coli filamentation inducers, primary screen (AID 1179).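 Note: screen aims at cell division blockers that make cells filament.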 Conditions: E. coli DRC39 delta-acrAB growth, higher = more signal, called active from +8 up or from −8 down.
Assay [19] is described as follows: viability profiling in RPMI8226 myeloma cells – cell-based, resazurin fluorescence, basal, 24 h, PK04 Diversity Set, profiling panel (AID 1180).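 Note: RPMI8826 multiple myeloma cell line at 5000 cells per well; test concentration not given here.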 As to conditions: higher = more signal.
Assay [20] deals with E3 ubiquitin-protein ligase XIAP (Homo sapiens) (UniProt P98170). The assay can be described thus: small molecules binding XIAP protein – biophysical, small-molecule microarray, fluorescence 635 nm, primary screen (AID 1181).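 Note: score merges 667 nm emission and signal to noise over triplicate slides.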 Conditions: higher = more signal.

Active and inactive are the calls of the source. Unless noted, the rule behind the calls is not given here.

Chain of E3 ubiquitin-protein ligase XIAP (Homo sapiens) (P98170 whole entry, looked up): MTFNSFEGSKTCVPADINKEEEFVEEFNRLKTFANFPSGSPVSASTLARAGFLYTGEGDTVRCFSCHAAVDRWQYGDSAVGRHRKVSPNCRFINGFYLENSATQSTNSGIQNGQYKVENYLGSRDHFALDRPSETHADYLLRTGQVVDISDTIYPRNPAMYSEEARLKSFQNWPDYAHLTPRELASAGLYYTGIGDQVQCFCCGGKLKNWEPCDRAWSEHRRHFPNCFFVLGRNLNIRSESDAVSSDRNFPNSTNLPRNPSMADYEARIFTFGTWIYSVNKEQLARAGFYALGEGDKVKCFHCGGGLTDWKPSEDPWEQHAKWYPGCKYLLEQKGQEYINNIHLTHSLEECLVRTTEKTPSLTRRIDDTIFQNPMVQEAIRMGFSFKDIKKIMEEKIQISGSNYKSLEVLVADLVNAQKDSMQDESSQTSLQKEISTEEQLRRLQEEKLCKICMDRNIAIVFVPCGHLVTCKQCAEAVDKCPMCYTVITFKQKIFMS
Chain of Dihydroorotate dehydrogenase (quinone), mitochondrial (Plasmodium falciparum (isolate 3D7)) (Q08210 whole entry, looked up): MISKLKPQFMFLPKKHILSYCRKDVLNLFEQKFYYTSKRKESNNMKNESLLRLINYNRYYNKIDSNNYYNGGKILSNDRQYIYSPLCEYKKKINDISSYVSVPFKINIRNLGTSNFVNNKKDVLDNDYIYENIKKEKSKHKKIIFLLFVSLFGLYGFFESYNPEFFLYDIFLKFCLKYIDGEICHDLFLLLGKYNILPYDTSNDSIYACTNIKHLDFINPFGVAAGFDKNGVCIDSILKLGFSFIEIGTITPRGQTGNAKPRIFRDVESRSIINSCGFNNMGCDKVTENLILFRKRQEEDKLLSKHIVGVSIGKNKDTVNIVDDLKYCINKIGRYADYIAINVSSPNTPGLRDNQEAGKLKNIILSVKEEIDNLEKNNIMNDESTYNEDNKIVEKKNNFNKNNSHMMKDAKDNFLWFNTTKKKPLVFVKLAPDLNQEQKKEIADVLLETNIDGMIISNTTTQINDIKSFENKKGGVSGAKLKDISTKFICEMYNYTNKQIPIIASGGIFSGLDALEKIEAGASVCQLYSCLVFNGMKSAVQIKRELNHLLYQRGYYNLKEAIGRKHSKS

For `CC(C)C(=C=CC[C@@H](O)c1cccc(OCCO)c1)CCO`, the z-score in assay [1] was 0.418; in assay [2] it was 0.114; in [3], 0.785; in assay [4] it was 0.753; in assay [5], -0.25; in [6], 0.436. In addition, the z-score was 0.258 (inactive) in [7]; 0.314 in assay [8]; -1.18 in [9]; 0.625 (inactive) in assay [10]; 0.545 in [11]; -1.15 (inactive) in assay [12]. The z-score in assay [13] is 0.265 (inactive); in assay [15], 0.2 (inactive); in assay [16], 0.0632 (inactive); in assay [17] it was 0.546 (inactive); in [18] it was 0.423 (inactive); in [19] it was 0.336. The composite z-score in [14] was -1.1 (inactive); in assay [20], -0.127.

Turning to `COCCOC(=O)N1C(=O)[C@@]2(c3cc(C#CC4=CCCCC4)ccc31)[C@H](c1ccc(OCCO)cc1)N1[C@H](c3ccccc3)[C@H](c3ccccc3)OC(=O)[C@H]1[C@@H]2C(=O)N1CCCCCCC1`, the z-score was 0.508 in assay [1]; 1.35 in assay [2]; 1.5 in assay [3]; 0.177 in [4]; -0.288 in assay [5]; -0.288 in assay [6]. Also, the z-score was -2.7 (inactive) in [7]; -1.19 in assay [8]; -1.21 in assay [9]; -2.16 (inactive) in assay [10]; -0.748 in [11]; -0.747 (inactive) in assay [12]. The z-score in assay [13] is -0.168 (inactive); in assay [15], 3.23 (inactive); in assay [16], -0.766 (inactive); in assay [17] it was -0.363 (inactive); in [18] it was 0.817 (inactive); in assay [19], -0.435. For the same molecule, the figures for the composite z-score in [14] and in assay [20] were -0.859 (inactive) and 0.248, respectively.

As to `NC(=O)N1C(=O)C2C(C1=O)C1C=C(CCCO)C2C(c2ccc(CN3CCCC3)cc2)N1Cc1cccc(OC(F)(F)F)c1` (stereo not given), the z-score was 0.0272 in assay [1]; -0.0602 in assay [2]; -0.215 in assay [3]; -3.34 in assay [4]; -0.614 in [5]; 0.221 in assay [6]. The z-score in [7] is -0.348 (inactive); in assay [8], 0.708; in assay [9], -0.275; in assay [10] it was 0.657 (inactive); in [11], -0.708; in [12], -0.491 (inactive). Moreover, the z-score was -0.504 (inactive) in assay [13]; -0.66 (inactive) in assay [15]; -0.219 (inactive) in [16]; -0.385 (inactive) in [17]; -0.579 (inactive) in [18]; -0.884 in assay [19]. In addition, the composite z-score was -4.9 (inactive) in assay [14] and 0.101 in [20].

As for `CCOC(=O)C1=C(C(=O)OCC)N(S(=O)(=O)CC[Si](C)(C)C)[C@H](c2ccccc2)CC1`, the z-score in [1] is -2.6; in assay [2], -0.872; in assay [3], -2.78; in assay [4] it was -1.02; in [5], -4.13; in [6], 3.63. The z-score in assay [7] was -0.0617 (inactive); in [8] it was -0.982; in assay [9], -3.04; in [10], 0.571 (inactive); in assay [11] it was 0.95; in assay [12], 1.77 (inactive). The z-score in assay [13] is -2.4 (inactive); in [15] it was 0.201 (inactive); in assay [16] it was 1.73 (inactive); in [17], -0.203 (inactive); in assay [18], -0.238 (inactive); in assay [19] it was -4.03. Besides, the results for the composite z-score in assay [14] and in assay [20] were -0.493 (inactive) and -0.127, respectively.

For `C=CCC(OC(C)=O)[C@@H]1[C@@H](N(Cc2cc3ccccc3o2)C(=O)Cc2ccc(OC)cc2)c2cc(OCCCO)ccc2N1C(=O)Cc1ccc(OC)cc1` (stereo not given in full), the z-score in assay [1] was 0.3; in [2] it was 1.71; in assay [3] it was 0.128; in assay [4] it was 0.708; in [5], -1.74; in [6] it was 2.14. The z-score is -0.184 (inactive) in assay [7]; -0.566 in [8]; 0.799 in [9]; -0.914 (inactive) in assay [10]; -1.28 in [11]; -1.01 (inactive) in assay [12]. The z-score in assay [13] is -0.0297 (inactive); in assay [15] it was 0.198 (inactive); in [16], -0.133 (inactive); in [17], -0.184 (inactive); in assay [18], -0.578 (inactive); in [19] it was -0.561. In addition, the composite z-score in [14] is 0.707 (inactive); in assay [20] it was 0.0345.

As for `CN(C)C(=O)[C@@]1(CCS(=O)(=O)c2ccccc2)N=C(c2ccc(OCCCO)cc2)O[C@H]1c1ccccc1N=[N+]=[N-]`, the z-score in [1] is 0.137; in assay [2], -0.471; in assay [3], 1.27; in [4], -1.68; in assay [5] it was -0.941; in assay [6] it was 0.121. The z-score in assay [7] is -0.477 (inactive); in assay [8] it was -1.32; in assay [9], -0.591; in assay [10], -0.217 (inactive); in assay [11], -0.679; in assay [12], 0.135 (inactive). Further, the z-score is -0.517 (inactive) in [13]; -0.0558 (inactive) in assay [15]; -0.241 (inactive) in assay [16]; -0.068 (inactive) in assay [17]; 0.0077 (inactive) in [18]; -1.68 in [19]. The composite z-score in assay [14] was -0.926 (inactive); in assay [20], -0.0676.

Consider `COc1ccc(CCNC(=O)[C@@H]2c3ccccc3C(=O)N(CC34CC5CC(CC(C5)C3)C4)[C@H]2c2ccc(CO)cc2)cc1`, for which the z-score in [1] is 0.263; in [2], 1.63; in assay [3], 0.463; in assay [4], -1.39; in [5], -0.559; in assay [6], 1.47. Moreover, the z-score in assay [7] is -0.138 (inactive); in assay [8], -0.435; in assay [9] it was -0.0819; in assay [10], 0.228 (inactive); in [11], 0.556; in assay [12] it was -0.547 (inactive). Also, the z-score in assay [13] was -1.05 (inactive); in assay [15], 0.565 (inactive); in [16], -0.134 (inactive); in [17] it was 0.517 (inactive); in assay [18], 0.119 (inactive); in assay [19] it was 0.618. The composite z-score in [14] was 0.12 (inactive); in assay [20], 0.399.

Consider `Cc1ccc(F)cc1S(=O)(=O)N[C@@H]1CCN(Cc2ccc3c(c2)OCO3)C1`, for which the z-score in assay [1] is 0.923; in assay [2], -0.447; in assay [3], 0.326; in assay [4], 0.361; in assay [5] it was -0.525; in [6], -0.184. Moreover, the z-score in assay [7] is -0.0208 (inactive); in assay [8], 0.302; in assay [9], -0.591; in assay [10] it was -0.156 (inactive); in [11], -0.622; in assay [12] it was -4.86 (inactive). Besides, the z-score in assay [13] was -0.584 (inactive); in assay [15], -0.177 (inactive); in assay [16], 0.34 (inactive); in [17], -0.572 (inactive); in assay [18], -2.33 (inactive); in [19], 0.224. In addition, the figures for the composite z-score in assay [14] and in assay [20] were 0.171 (inactive) and 0.13, respectively.

Turning to `COc1ccc([Si](C)(C)[C@@H]2[C@@H](CC(=O)N(CCO)Cc3ccccc3)O[C@]3(C(=O)N(Cc4ccc(N5CCC5=O)cc4)c4ccccc43)[C@H]2C)cc1`, the z-score in assay [1] is -0.361; in [2], 2.28; in assay [3], -1.34; in [4], -1.28; in assay [5], -3.15; in assay [6], 0.768. Also, the z-score was 1.95 (inactive) in [7]; -0.944 in assay [8]; -0.83 in assay [9]; -1.37 (inactive) in assay [10]; 0.278 in [11]; 0.144 (inactive) in assay [12]. For the same molecule, the z-score in assay [13] was -0.604 (inactive); in [15], 1.2 (inactive); in [16], 0.67 (inactive); in [17], 0.505 (inactive); in [18], 0.358 (inactive); in [19], -1.66. Further, the composite z-score in assay [14] was -1.44 (inactive); in [20], -0.0151.
